PINK1 modulator – PINK1 expression modulation; Potency, µM (titrated, usually from 76.6 µM), without a hit: at the highest dose activation (PINK1 increase), usual class: activators; PINK1 immunofluorescence, high-content cytometry, 24 h; AID 624263; 410,000 compounds, 0.2% hits; active means well fitted activation curve with a large enough effect; inconclusive means small, poorly fitted or top-dose-only effect; cell line not stated here; further: potency means the concentration at half of the fitted maximal effect; % of control where 0% means no effect; nearly all actives have a fitted effect of over 65% in size
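PINK1 protein level read as immunofluorescence by microplate cytometer in a fixed, stained stable cell line after 24 h exposure to five compound concentrations, with CCCP as control.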
CXXC DNA block – blocks binding of human MLL CXXC domain to DNA | Q03164 | MLL-CXXC / FITC-HOXA9 DNA fluorescence polarization | Potency, µM (series often up to 115 µM), for inactives: at the highest dose activity change, negative = inhibition, usual class: inhibitors | 290,000 compounds, 0.037% hits; active means well fitted inhibition curve with a large enough effect in the polarisation, with a control signal flat, not every such curve was filed as active; inconclusive means small, poorly fitted or top-dose-only effect, or effect the other way, or a change in a side signal; inactive means no such curve, though single readings can be large or run the other way; the % refers to the polarisation; further: potency means the concentration at half of the fitted maximal effect
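Fluorescence polarization: 7 uM MLL-CXXC (stock) preincubated 5 min with compounds, then 50 nM fluorescein-HOX-A9 DNA (stock) added; 30 min ambient. Buffer 50 mM Tris-HCl pH 7.5, 50 mM NaCl, 1 mM DTT, 0.05% BSA.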
Menin MLL FP TR – menin-MLL binding inhibition, Texas Red mutant peptide; O00255; Menin + Texas Red MLL mutant peptide, fluorescence polarization; Potency, µM (series often up to 61.6 µM), for inactives: at the highest dose FP activity change, negative = inhibition, most hits filed as inhibitors; 270,000 compounds, 0.23% hits; AID 1768; active means well fitted inhibition curve with a large enough effect in the polarisation, with a control signal flat, not every such curve was filed as active; inconclusive means small, poorly fitted or top-dose-only effect, or effect the other way, or a change in a side signal; inactive means no such curve, though single readings can be large or run the other way; the % refers to the polarisation; further: potency means the concentration at half of the fitted maximal effect; % of control where 0% means no effect
Epigenetic derep – regulators of epigenetic silencing causing reporter derepression in mouse cells; murine LDR cells, GFP reporter derepression, 30 h; Potency, µM (titrated, usually from 53.9 µM), inactives show at the top dose GFP activation, most hits filed as activators; 280,000 compounds, 0.2% hits; AID 1865; active means well fitted activation curve with a large enough effect; inconclusive means small, poorly fitted or top-dose-only effect; further: potency means the concentration at half of the fitted maximal effect; % of control where 0% means no effect; nearly all actives have a fitted effect of over 60% in size
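In this reporter-derepression format, murine cells bearing a silenced integrated CMV-GFP locus incubate with test compound (30 h, 37 C), then are washed and imaged; fluorescent objects of 20–120 um count as induced cells.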
Menin-MLL FL inh – menin-MLL binding inhibition, fluorescein peptide. FP activity change, % at 61.4 µM. 290,000 tested, under 10 active. Fluorescence polarization, fluorescein-MLL peptide displacement from menin; active means well fitted curve in the direction sought with a large enough effect in the polarisation, not every such curve was filed as active; inconclusive means small, poorly fitted or top-dose-only effect, or effect the other way, or a change in a side signal; inactive means no such curve, though single readings can be large or run the other way; the % refers to the polarisation; further: % of control where 0% means no effect
ClpP mod – qHTS Assay for Activators of ClpP | ATP-dependent Clp protease proteolytic subunit (Bacillus subtilis (strain 168)), P80244 | purified B. subtilis ClpP, FRET peptide cleavage, 20 min | Potency, µM (top dose mostly 57.5 µM), for inactives: at the top dose activity change, negative = active | 340,000 compounds, 1.9% hits | AID 651965, 2013; active means well fitted falling curve with a large enough effect; inconclusive means small, poorly fitted or top-dose-only effect; inactive means no such curve, though single readings can be large or run the other way; further: potency means the concentration at half of the fitted maximal effect; the source files actives as falling curves though it sought activators and does not explain the sign; nearly all actives have a fitted effect of over 65% in size
Target sequence (P80244 whole entry, looked up): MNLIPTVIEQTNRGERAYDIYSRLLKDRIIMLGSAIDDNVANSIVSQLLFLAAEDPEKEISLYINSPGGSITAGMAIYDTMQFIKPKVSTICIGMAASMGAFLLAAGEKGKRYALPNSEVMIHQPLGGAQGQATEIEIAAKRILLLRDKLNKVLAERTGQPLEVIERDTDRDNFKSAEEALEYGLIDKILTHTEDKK
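ClpP 10 microg/mL final, pH 8 Tris/KCl buffer with BSA, glycerol, Tween-20; compound pinned in; FRET-FV substrate; RT 20 min; Ex320/Em430; ΔFRET vs ADEP 5.8 microM, DMSO, no enzyme.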
* marks the source's active call; other numbers are inactive results; [ ] = remark or other dose. In the library only some 1.9% were active in any assay of this set; here they are far more common.

CC(C)[C@H](NC(=O)OC(C)(C)C)c1nnc(S(=O)(=O)Cc2c(F)cccc2Cl)o1 was read as PINK1 modulator 6.31µM*, CXXC DNA block -1.2%, Menin MLL FP TR -5.7%, Epigenetic derep inconclusive, Menin-MLL FL inh 3.9 and ClpP mod 7.0%.
O=C(COc1ccccc1C(=O)Nc1ccccc1)Nc1ccc(Br)cc1 was read as PINK1 modulator -0.9% and ClpP mod -4.8%.
Screening CCC(C)NC(=O)c1nn(-c2ccc(C)cc2)nc1CO (configuration not stated) returned PINK1 modulator -0.9%, Epigenetic derep 0.2% and ClpP mod inconclusive.
Screening Brc1c(CSc2nc3ccccc3s2)nc2ncccn12 returned PINK1 modulator 2.9%, CXXC DNA block 10.3%, Menin MLL FP TR -5.8%, Epigenetic derep 0.0%, Menin-MLL FL inh 5.1 and ClpP mod 28.2µM*.
`CC(C)(C)NC(=O)COC(=O)c1snc(C(=O)NC2CCCCC2)c1N` gave PINK1 modulator -2.6%, CXXC DNA block 14.3%, Menin MLL FP TR -11.7%, Epigenetic derep 0.0%, Menin-MLL FL inh 11.2 and ClpP mod 28.2µM*.
Screening c1ccc2c(-c3nc(-c4ccncc4)no3)cccc2c1 returned PINK1 modulator -5.9%[38.3 µM], CXXC DNA block -6.7%, Menin MLL FP TR 6.3%, Epigenetic derep 1.2%, Menin-MLL FL inh 2.3 and ClpP mod 31.6µM*.
For O=c1[nH]c2ccccc2nc1/C=C(\O)c1cccs1 the results were PINK1 modulator inconclusive, CXXC DNA block inconclusive, Menin MLL FP TR inconclusive, Epigenetic derep 22.4µM* and Menin-MLL FL inh inconclusive.
`Nc1ccccc1C(=O)NCc1ccc(Cl)cc1` gave PINK1 modulator -0.8%, CXXC DNA block 1.7%, Menin MLL FP TR 0.4%, Epigenetic derep 1.1%, Menin-MLL FL inh -6.3 and ClpP mod 7.08µM*.
`COc1ccc(/C=C2/C(=O)ON=C2C)cc1Br` gave PINK1 modulator 9.3%, CXXC DNA block -2.4%, Menin MLL FP TR -2.1%, Menin-MLL FL inh 0.4 and ClpP mod 0.3%.
For COC(=O)c1ccc(NC(=O)CN(C2CCCCC2)S(C)(=O)=O)cc1 the results were PINK1 modulator 2.6%, CXXC DNA block 12.0%, Menin MLL FP TR inconclusive, Epigenetic derep 0.0%, Menin-MLL FL inh 3.7 and ClpP mod 0.708µM*.
For Cc1nc(SCC(=O)NCCc2ccccc2)nc(C)c1C the results were PINK1 modulator -1.0%, CXXC DNA block 10.1%, Menin MLL FP TR -12.6%, Epigenetic derep -0.6%, Menin-MLL FL inh -2.4 and ClpP mod 15.8µM*.
Screening O=C(COC(=O)c1cccnc1Cl)NCCC1=CCCCC1 returned PINK1 modulator -1.0%, CXXC DNA block 7.0%, Menin MLL FP TR 11.6%, Epigenetic derep -0.1%, Menin-MLL FL inh 0.2 and ClpP mod 15.8µM*.
`C=CCNc1ncnc2ccccc12` gave PINK1 modulator 25.0%[38.3 µM], CXXC DNA block -6.1%, Menin MLL FP TR -0.2%, Epigenetic derep 0.2%, Menin-MLL FL inh inconclusive and ClpP mod -5.0%.
`CCOC(=O)/C(C#N)=C/c1ccc(-c2ccsc2C(=O)OC)o1` gave PINK1 modulator 25.1µM*, CXXC DNA block inconclusive, Menin MLL FP TR -21.7%, Epigenetic derep 0.0%, Menin-MLL FL inh inconclusive and ClpP mod 6.2%.
`CCC(C)(C)c1ccc(CC(C)CN2C[C@@H](C)O[C@@H](C)C2)cc1` (some centres not stated) gave CXXC DNA block 17.6%, Menin MLL FP TR -8.4% and Menin-MLL FL inh -0.5.
For Cc1cccc(NC(=O)Cn2c(/C=C/c3ccccc3)nc3ccccc32)c1 the results were PINK1 modulator 8.1%, CXXC DNA block -1.9%, Menin MLL FP TR inconclusive, Epigenetic derep 10.5%, Menin-MLL FL inh 3.9 and ClpP mod 31.6µM*.
For CCOC(=O)c1nn(-c2ccc(C)cc2)c(=O)cc1OCC(=O)Nc1ccc(OC)cc1 the results were PINK1 modulator -0.9% and ClpP mod 8.91µM*.
Screening CC(C)(C)c1ccc(-c2nc(C#N)c(NCc3cccnc3)o2)cc1 returned PINK1 modulator 0.5%, CXXC DNA block 2.9%, Menin MLL FP TR 16.3%, Epigenetic derep -1.8%, Menin-MLL FL inh -1.1 and ClpP mod 31.6µM*.
O=C(O)CCC(=O)Nc1ccccc1C(=O)NCCc1ccccc1 was read as PINK1 modulator 1.5%, CXXC DNA block 0.7%, Menin MLL FP TR 6.6%, Epigenetic derep 1.0%, Menin-MLL FL inh 1.5 and ClpP mod 14.1µM*.
Screening CC(=O)c1cc2c(=O)c3cc(C)ccc3oc2nc1C returned PINK1 modulator 4.5%, CXXC DNA block 3.6%, Menin MLL FP TR 0.5%, Epigenetic derep 0.0%, Menin-MLL FL inh 4.7 and ClpP mod -22.3%.
For N#Cc1nc(-c2ccc(F)cc2)oc1NCc1ccccc1 the results were PINK1 modulator 9.5%, CXXC DNA block -2.9%, Menin MLL FP TR -16.5%, Epigenetic derep 12.2%, Menin-MLL FL inh 1.3 and ClpP mod 5.0%.
`O=C(O)CCc1nn2c3ccccc3n(CCN3CCCCC3)c2nc1=O` gave PINK1 modulator -2.3%[38.3 µM], CXXC DNA block 10.6%, Menin MLL FP TR 5.6%, Epigenetic derep -1.1%, Menin-MLL FL inh -0.4 and ClpP mod 28.2µM*.
CCOC(=O)c1noc2c1CCC2 was read as ClpP mod -1.3%.
Cc1c(C2(c3cc(C(C)C)c(O)c(Br)c3C)OS(=O)(=O)c3ccccc32)cc(C(C)C)c(O)c1Br was read as PINK1 modulator -0.1% and ClpP mod -2.3%.
Screening O=C(NCC1Cc2cccc(-c3cncnc3)c2O1)C1CC1 (configuration not stated) returned PINK1 modulator -0.6%.
For CN(C)c1ccc(/C=N/NC(=O)CCC(=O)NCc2ccccc2)cc1 the results were PINK1 modulator 2.9%, CXXC DNA block 0.6%, Menin MLL FP TR -0.1%, Epigenetic derep 0.3%, Menin-MLL FL inh 1.6 and ClpP mod 10µM*.
Screening COc1cc(-c2cc(C)c3c(OC)ccc(OC)c3n2)cc2c1OCCN(C(=O)Cn1nc(C)cc1C)C2 returned PINK1 modulator -0.3%.
For CN(C)c1ccc(-n2cc3c(=O)n(C)c(=O)n(C)c3c2)cc1 the results were PINK1 modulator 3.8%, CXXC DNA block 7.4%, Menin MLL FP TR -12.4%, Epigenetic derep 0.1%, Menin-MLL FL inh 2.4 and ClpP mod -16.3%.
`COc1ccc(NC2CCN(C3CC(=O)N(c4ccc(F)c(Cl)c4)C3=O)CC2)cc1` (configuration not stated) gave PINK1 modulator 0.0%, CXXC DNA block 4.6%, Menin MLL FP TR 12.3%, Epigenetic derep 0.0%, Menin-MLL FL inh 0.2 and ClpP mod 2.82µM*.
For Cc1sc2ccccc2[n+]1CCc1ccccc1 the results were ClpP mod -5.2%.

Bioassay records: PubChem, National Center for Advancing Translational Sciences (NCATS)
